According to PubChem BioAssay (NCI):
The panel holds about 83,000 compounds, 20% with a hit somewhere; the sample as a whole holds those more often.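 48-hour exposure, single concentration, 96-well plates; percent growth endpoint where 0 means no net growth. Active: below 10.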 A number with no mark means an inactive call. Calls of active or inactive are those of the source.

The molecules below were run on HOP-92 NSCLC (assay: NCI-60 one-dose screen, 48 h (100 = growth as untreated, 0 = no growth, -100 = all killed)). Conditions: 10 µM unless noted.
`O=C1c2cccc3cccc(c23)C(=O)N1N1C(=O)c2cccc3c(N4CCOCC4)ccc(c23)C1=O` gave a growth of 85.6%. In the case of `CCO/C=N/C1=C(C#N)C(c2ccc(OC)cc2)c2sc3c(F)cccc3c2O1` (stereo not given), the growth is reported as 62.6%. `Cc1ccc(CNc2ccc(Cl)cc2NCc2ccc(C)c(O)c2)cc1O` was tested, and the growth was -11% (active). In the case of `O=C(c1ccc(-c2nc(CSc3nc4ccccc4s3)no2)cc1)N1CCSCC1`, the growth is reported as 66.4%. Molecule `C/C(=C(/c1ccc(Cl)cc1)c1ccc(OCCN2CCCC2)cc1)c1ccc(Cl)cc1` has a growth of 69.5%. Work on `CC[C@]12C=CCN3CC[C@@]4(c5cc(NC(=O)CCC(=O)OCc6cn(Cc7ccc(F)cc7)nn6)c(OC)cc5N(C)[C@H]4[C@@](O)(C(=O)OC)[C@@H]1OC(C)=O)[C@@H]32` yielded a growth of 92.5%. With `C=C(C)[C@@H]1CC[C@]2(C(=O)O)CC[C@]3(C)[C@H](CC[C@@H]4[C@@]5(C)C[C@@H](Cc6cn(CCO[C@@H]7O[C@H](COC(C)=O)[C@H](OC(C)=O)[C@H](OC(C)=O)[C@H]7OC(C)=O)nn6)[C@H](O)C(C)(C)[C@@H]5CC[C@]43C)[C@@H]12` the growth was -3.81% (active). `C=CCn1c(SCC(=O)Nc2ccc(C(=O)/C=C/c3ccc(Cl)cc3)cc2)nnc1-c1cc(-c2ccc(S(N)(=O)=O)cc2)nc2ccccc12` gave a growth of 91.4%. `CCOC(=O)C1=NN(c2ccccc2)C(=O)/C1=C\N1C(=O)CC(=O)NC1=S` showed a growth of 102%. Work on `CC12CCC3c4ccccc4CCC3(CO1)C2` (stereo not given) yielded a growth of 105%. For `O=C1CC(N2C(=O)/C(=C/C(Cl)=C\c3ccc([N+](=O)[O-])cc3)SC2=S)C(=O)N1c1ccc(Cl)cc1` (stereo not given), the growth was -18.6% (active). In the case of `CC1(C)c2[nH]c3ccccc3c2C[C@]2(C)[C@H]3CC=C4[C@@H]5C[C@@](C)(C(N)=O)CC[C@]5(C)CC[C@@]4(C)[C@]3(C)CC[C@@H]12`, the growth is reported as 80.6%. `CCCCCOc1ccc(C(=O)/C(Br)=C/C(=O)O)cc1` was tested, and the growth was 99.2%. In the case of `CC(C)N1CCN(Cc2ccc3c(NNC(=O)c4ccccc4)nc4cc(F)ccc4n23)CC1`, the growth is reported as 49%. `N#Cc1cccc(NC(=O)c2oc3ccccc3c2-c2cnn(-c3ccccc3)c2)c1` was tested, and the growth was -23.3% [50 µM] (active). `Cc1cccc(N2CCN(CC(O)COc3ccc(Cl)cc3)CC2)c1` (stereo not given) showed a growth of 88.1%. In the case of `CCOC(=O)c1c(C)nc2c(c1N)CC(=O)N2Cc1cc(F)cc(Cl)c1`, the growth is reported as 78.1%. `C[C@@H]1CCC[C@H]1CC(N)C(=O)O` (stereo not given in full) was tested, and the growth was 98.2%. In the case of `O=CC1(C2(C=O)c3ccccc3-c3ccccc32)c2ccccc2-c2ccccc21`, the growth is reported as -74.8% (active). `O=C1Nc2ccc(I)cc2C1=O` gave a growth of 104%. In the case of `CN1CCN(c2ccc(NC(=O)c3nc4ccc5[nH]ncc5c4c4c3CCCC4)cc2C(F)(F)F)CC1`, the growth is reported as 49.2%. In the case of `CN(C)C1CCN(Cc2ccc(NC(=O)c3cncc(C#Cc4cnc(N)c5ncccc45)c3)cc2C(F)(F)F)CC1`, the growth is reported as 66.4%. `COc1ccc(C/C(C)=C(/c2ccc(OCCN3CCCCC3)cc2)c2ccc(OC(=O)NCc3ccccc3)cc2)cc1` was tested, and the growth was -92.7% (active). `COc1ccccc1NC(=O)Cn1cc(CN2CCN(c3ccnc4cc(Cl)ccc34)CC2)nn1` showed a growth of 61.8%. Work on `N=C(N)c1ccc(-c2ccc(-c3ccc(F)cc3)o2)o1` yielded a growth of 16.2%. `CN1C(=O)/C(=C/c2ccc(C(=O)Nc3ncc(Cc4ccc(Cl)cc4)s3)cc2)SC1=S` gave a growth of 51.6%. `CCCCCC(=O)OCC(=O)O[C@@H]1C[C@]2(C(C)C)O[C@@]1(C)[C@@H]1CC[C@@H](C)[C@H]1[C@@H]2OC(=O)/C=C/c1ccccc1` was tested, and the growth was 95.3%. `CC(=O)N(N=Nc1ccccc1)c1cccc2ccccc12` was tested, and the growth was 96.5%. In the case of `COc1ccc(/C=C2\C(=O)N=C3N2NC(c2cc(Br)ccc2O)C=C(C)N3c2ccccc2)cc1` (stereo not given), the growth is reported as 93.6%. `CC(C)(C)[Si](C)(C)O[C@H]1C(=O)C=CN2CC=C[C@@H]12` was tested, and the growth was 93.9% [100 µM]. For `C=C1C(=O)O[C@H]2[C@H]1CC/C(COC(=O)CSCCSCC(=O)OC/C1=C/CC[C@@]3(C)O[C@H]3[C@H]3OC(=O)C(=C)[C@@H]3CC1)=C\CC[C@@]1(C)O[C@@H]21`, the growth was -0.141% (active). Work on `Brc1ccc2[nH]cc(-c3nonc3-c3c[nH]c4ccccc34)c2c1` yielded a growth of 32.1%. For `COc1cccc(NC(=O)Cn2cc(CN3CCN(c4ccnc5cc(Cl)ccc45)CC3)nn2)c1`, the growth was 41.2%. In the case of `CCOc1ccc(NC(=O)CSc2oc(-c3ccccc3)nc2S(=O)(=O)c2ccc(F)cc2)cc1`, the growth is reported as 31.1%. Molecule `O=C1Nc2ccc(Br)cc2/C1=N/c1n[nH]c(=S)s1` has a growth of 94.8%. In the case of `COc1ccc(C(=O)C2C(c3ccc(OC)cc3)CN(C)C23C(=O)Nc2ccccc23)cc1` (stereo not given), the growth is reported as 83%. `Cc1noc(C)c1C(=O)OCc1coc2ccccc2c1=O` was tested, and the growth was 27.4%. `C[C@]12CC[C@@H]3c4ccc(O)c([N+](=O)[O-])c4CC[C@H]3[C@@H]1CCC2=O` showed a growth of 86.6%. In the case of `COc1cccc([C@H]2c3[nH]c4ccccc4c3C[C@H]3C(=O)N(CCCCCCC(=O)NO)CC(=O)N23)c1`, the growth is reported as -1.94% (active). In the case of `CO/N=C(/C)c1ccc(NC(=O)CSc2nnc(-c3ccncc3)n2-c2ccccc2)cc1`, the growth is reported as 3.16% (active).
